# Assay results as given in PubChem BioAssay AID1851 (National Center for Advancing Translational Sciences (NCATS), 2009).
# The campaign covered roughly 16,000 compounds. About 4,000 (25%) were called active. Roughly 26% stayed inconclusive and do not appear here. The call rests on the fitted dose curve; in most records, active means well fitted curve in the direction sought with a large enough effect; inconclusive means small, poorly fitted or top-dose-only effect, or effect the other way; inactive means no such curve, though single readings can be large or run the other way. Only a sample is shown.
# Biological target: Cytochrome P450 2C9 (Homo sapiens) (UniProt P11712)
# Sequence (P11712 whole entry, looked up): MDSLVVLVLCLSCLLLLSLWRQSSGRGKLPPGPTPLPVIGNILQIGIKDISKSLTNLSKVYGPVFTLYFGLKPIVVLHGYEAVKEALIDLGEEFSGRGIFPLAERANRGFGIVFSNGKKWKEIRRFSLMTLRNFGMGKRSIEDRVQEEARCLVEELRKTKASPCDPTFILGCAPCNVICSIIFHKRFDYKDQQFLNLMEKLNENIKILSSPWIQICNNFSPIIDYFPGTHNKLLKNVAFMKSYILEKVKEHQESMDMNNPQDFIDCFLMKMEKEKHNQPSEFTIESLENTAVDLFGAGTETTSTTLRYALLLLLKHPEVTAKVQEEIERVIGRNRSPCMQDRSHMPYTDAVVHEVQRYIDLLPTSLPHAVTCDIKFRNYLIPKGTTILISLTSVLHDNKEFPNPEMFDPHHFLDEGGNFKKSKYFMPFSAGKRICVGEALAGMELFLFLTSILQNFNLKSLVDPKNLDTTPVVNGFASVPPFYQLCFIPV
# Experiment: Cytochrome panel assay with activity outcomes
# Conditions: recombinant CYP, pro-luciferin dealkylation, luminescence, p450-cyp2c9; series mostly up to 57.1 µM; activity, negative = inhibition: at the top concentration
# On the % scale 0 is the no-effect control and ±100 the full control effect.
Structure (SMILES),"activity, negative = inhibition",AC50
CN(c1ccc(C(=O)NCC2CCCO2)cc1)S(=O)(=O)c1ccccc1 (centres undefined),–,25.1 µM (active)
Cc1cc(OC(=O)c2ccc(Cl)cc2Cl)nc(C)n1,–,5.62 µM (active)
CN(C)CCNC(=O)Cn1nc(-c2ccc(Cl)cc2)ccc1=O,20.5% (inactive),–
O=C1c2ccccc2C(=O)c2c(NC3CCCCC3)ccc(Nc3ccc(S(=O)(=O)O)cc3)c21,-7.2% [at 11.4 µM] (inactive),–
O=C(c1cnccn1)N1CCC2(CCCN(c3ncccn3)C2)CC1,-7.23% (inactive),–
CN(C)CCNc1nc2c(c(=O)n(C)c(=O)n2C)n1C,4.45% [at 11.4 µM] (inactive),–
CCOc1ccc(N(CC(=O)NCc2ccc(OC)cc2)S(=O)(=O)c2c(C)noc2C)cc1,14% (inactive),–
CNC(C)c1cc(OC)ccc1OC (centres undefined),-8.77% (inactive),–
O=C(Nc1ccccc1)N1CC[C@@]2(CCCN(C(=O)c3cnccn3)C2)C1,1.31% (inactive),–
CC(NC(=O)OCc1ccccc1)C(=O)NCC1CCCO1 (centres undefined),4.27% (inactive),–
c1cncc(-c2cncnc2NC2CCNCC2)c1,17.3% [at 2.29 µM] (inactive),–
COC(=O)[C@@]1(Cc2ccc(OC)cc2)[C@H]2c3cc(C(=O)N4CCCC4)n(CCc4c[nH]c5ccc(O)cc45)c3C[C@H]2CN1C(=O)c1ccccc1,–,3.16 µM (active)
O=C(NNS(=O)(=O)c1ccc(Cl)cc1)c1cnn(-c2ccccc2)c1-n1cccc1,–,1.78 µM (active)
C=CCn1cc(Cl)c(=O)n(CC=C)c1=O,-24.2% (inactive),–
Cc1ccc(SCN2CCCCC2)cc1 (tested in a mixture with another compound),-29.3% [at 11.4 µM] (inactive),–
CCNc1ncc2nc(CCc3ccccc3)c(=O)n(CCC#N)c2n1,–,6.31 µM (active)
O=c1c(-c2cc(F)cc(F)c2)nc2cnc(N3CCOCC3)nc2n1C[C@H]1CCCO1,13.6% (inactive),–
CC(C)(C)c1[nH]nc2c1C(c1ccc(OC(=O)c3ccco3)cc1)C(C#N)=C(N)O2 (centres undefined),–,4.47 µM (active)
Cc1ccc2nc(Nc3ccccc3O)nc(-c3ccccc3)c2c1,–,8.91 µM (active)
CC(C)(C[C@@]1(C)NC(=O)NC1=O)OCc1ccccc1,9.56% [at 11.4 µM] (inactive),–
O=C(c1ccncc1)N1CCC2(CC1)CN(c1ccccc1)C2,–,2.51 µM (active)
CCCCNCCOCCSc1ccc(Cl)cc1,-16.8% (inactive),–
CCCSc1nc(C)cc(C)c1C(N)=O,11.5% (inactive),–
Nc1nc2c(c(=O)[nH]1)CN(c1ccc(S(N)(=O)=O)cc1)CN2,7.1% [at 11.4 µM] (inactive),–
COCC(=O)N/N=C/c1ccc(Sc2nc3ccccc3s2)o1,2.01% (inactive),–

Structure (SMILES),"activity, negative = inhibition",AC50
COc1ccccc1N1CCN(CCn2c(=O)[nH]c3c([nH]c4ccccc43)c2=O)CC1,-9.66% (inactive),–
Cc1nn(C(=O)c2cccnc2)c(C)c1Sc1ccc(Br)cc1,–,10 µM (active)
O=C(NCCN1CCN(C(=O)c2cc3ccccc3oc2=O)CC1)c1cc2ccccc2oc1=O,-15.3% (inactive),–
CCS(=O)(=O)N1CCC(C(=O)NCCN2CCN(Cc3ccccc3)CC2)CC1,11.7% (inactive),–
CCCCN(C(=O)Nc1ccc(OCC)cc1)C1CCN(C(C)=O)CC1,2.54% (inactive),–
COc1cccc(Nc2ncc3nc(-c4ccccc4)c(=O)n(Cc4cccs4)c3n2)c1,-2.75% (inactive),–
Clc1ccccc1-c1nc(N/N=C/c2cccnc2)c2ccccc2n1,–,2.24 µM (active)
O=c1c(-c2cccc(F)c2)nc2cncnc2n1C1CC1,-5.69% (inactive),–
Clc1ccc(-c2nnc(-c3ccccc3)c(N3CCSCC3)n2)cc1,–,14.1 µM (active)
CCCOc1ccc(C(=O)CCNc2ccc(C)c(Cl)c2)cc1,1.11% (inactive),–
CCNc1ncc2nc(-c3cccc(C#N)c3)c(=O)n(CCC#N)c2n1,-9.32% (inactive),–
Cc1ccc(CSc2nc3c(c(SCC(=O)O)n2)CCCC3)cc1,–,5.62 µM (active)
Cc1ccc(C(=O)c2ccc(CC(=O)O)n2C)cc1,16.9% [at 25.6 µM] (inactive),–
Cc1ccc(NC(=S)N2CCN(C3CCCCC3)CC2)cc1,4.46% (inactive),–
Cc1c(NC(=O)C23CC4CC(CC(C)(C4)C2)C3)c(=O)n(-c2ccccc2)n1C,-19.7% (inactive),–
Cc1ccc(C)c(/C(=N\N=C(N)N)C2CC2)c1,-5.2% [at 11.4 µM] (inactive),–
CC(C)Cn1c(=O)n(C)c(=O)c2[nH]cnc21,8.76% (inactive),–
CC(C)NC(=O)N1CCC2(CC1)CCN(C(=O)c1ccco1)CC2,5.65% (inactive),–
O=C(O)CN(CCN(CC(=O)O)CC(=O)O)CC(=O)O.[Mn],-0.525% [at 11.4 µM] (inactive),–
CCOc1ccc(C(=O)Nc2cccc(-c3cc4ccccc4oc3=O)c2)cc1[N+](=O)[O-],–,1.41 µM (active)
Nc1nc(Br)c2c(F)cccc2c1-c1ccc(Cl)cc1,–,4.47 µM (active)
CCOc1cc(NC(=S)Nc2cccc(C)c2)c(OCC)cc1NC(=O)CC(C)C,-19.7% (inactive),–
FC(F)(F)c1ccccc1-c1cncnc1Nc1ccccc1,-0.414% [at 2.29 µM] (inactive),–
O=P(O)(O)CCP(=O)(c1ccccc1)c1ccccc1,1.21% (inactive),–
CC(C)OC(=O)c1cc2c(OC[C@@H](O)CNC(C)(C)C)cccc2[nH]1,-2.97% (inactive),–

Structure (SMILES),"activity, negative = inhibition",AC50
OC[C@@H](O)COc1cccc2ccccc12,-24.2% (inactive),–
CN(C)Cc1ccccc1-c1cc(N(C)Cc2ccco2)ncn1,-3.1% [at 2.29 µM] (inactive),–
CCOc1ccc(C2=Nn3c(nnc3-c3ccco3)SC2)cc1,–,2.24 µM (active)
Cc1ccc(NC(=O)Cn2nc([N+](=O)[O-])c(Br)c2C)cc1C,–,14.1 µM (active)
COC(=O)N1CCC[C@@]2(CCN(C(=O)Nc3cccc(C#N)c3)C2)C1,-0.0277% (inactive),–
CSc1nc2ccccc2cc1/C=C(\C#N)c1ccccc1,–,3.98 µM (active)
CCN1CCc2c(sc(N)c2C(N)=O)C1,-3.22% (inactive),–
COc1ccccc1-c1nc(N(C)C)c2ccccc2n1,-2.29% [at 2.29 µM] (inactive),–
CCc1ccc(C(C(=O)NCc2ccc(OC)cc2)N(CCOC)C(=O)Cc2cccs2)cc1 (centres undefined),–,10 µM (active)
N#Cc1cccc(NC(=O)N2CCC3(CC2)CCN(C(=O)c2csnn2)CC3)c1,8.22% (inactive),–
CCn1c(SCC(=O)N2CCN(S(=O)(=O)c3ccccc3)CC2)nnc1-c1cccs1,-37.8% (inactive),–
COC(=O)N1CCC2(CC1)CN(c1ccc(-c3ccccc3)cc1)C2,-19.7% (inactive),–
COc1cc(CC(=O)O)c(C(C)=O)cc1OC,3.54% (inactive),–
Cc1ccsc1/C=C1/SC(=O)N(CC(=O)N2CCOCC2)C1=O,27.3% (inactive),–
Cc1ccc2c(c1)N(CC(=O)NC1CCC(C)CC1)C(=O)CO2 (centres undefined),-22.9% (inactive),–
N#C/C(=C\c1ccc(O)c(O)c1)C(=O)c1ccc(O)c(O)c1,11.7% (inactive),–
CCOC(=O)[C@@]12C[C@@H]1/C(=N/O)c1ccccc1O2,-1.19% (inactive),–
CC(C)[C@H](CO)Nc1nc(Nc2ccc(C(=O)O)c(Cl)c2)c2ncn(C(C)C)c2n1,–,inactive
O=C(NCCCN1CCCC1=O)c1ccc(CNS(=O)(=O)c2ccc(F)cc2)cc1,-31.1% (inactive),–
COc1cccc(Nc2ncc3nc(-c4cccs4)c(=O)n(Cc4cccs4)c3n2)c1,-15.7% (inactive),–
COCCNC(=O)CCn1c(=O)oc2ccccc21,19.3% (inactive),–
C[C@@H](CN1CCC(Cc2ccccc2)CC1)[C@H](O)c1ccc(O)cc1,18.2% (inactive),–
Cn1ncc2c(Cl)ncnc21,0.147% [at 11.4 µM] (inactive),–
Cn1cccc1C(=O)N1CCC2(CCCN(Cc3ccc(C#N)cc3)C2)CC1,-29.6% (inactive),–
O=C(NNC(=S)Nc1ccccc1)C1CC1,–,inactive

Structure (SMILES),"activity, negative = inhibition",AC50
Cc1ccc2nc(N/N=C/c3ccccc3C#N)nc(-c3ccccc3)c2c1,–,7.08 µM (active)
COc1cccc(Nc2ncc3nc(-c4ccc(Cl)cc4)c(=O)n(CCC#N)c3n2)c1,3.96% (inactive),–
Cc1ccc(/C=N/n2c(-c3cccs3)n[nH]c2=S)cc1,–,1.58 µM (active)
O=C1CC(c2cccs2)c2cc3c(cc2N1)OCO3 (centres undefined),–,15.8 µM (active)
COc1ccccc1CN1CC2(CCN(S(C)(=O)=O)CC2)C1,17.2% (inactive),–
Cc1ccc(C)c(N/C(N)=N/c2nc(C)cc(C)n2)c1,-4.26% (inactive),–
CCCNC(=O)CSc1nc(-c2cccs2)cc(C(F)(F)F)n1,–,2.82 µM (active)
CN1CCc2cc3c(cc2[C@@H]1[C@@H]1C(=O)Oc2c1ccc1c2OCO1)OCO3,–,12.6 µM (active)
O=C(O)[C@@H](O)[C@@H](O)[C@@H](O[C@H]1O[C@@H](CO)[C@@H](O)[C@@H](O)[C@@H]1O)[C@@H](O)CO,-14.4% [at 25.6 µM] (inactive),–
Cc1ccc(C)c(CN2C(=O)C3CCCN3c3ccc(C#N)cc32)c1 (centres undefined),–,7.08 µM (active)
C[C@H](C[C@H](N)C(=O)O)C(=O)O,-0.378% (inactive),–
Cc1cc(NCCO)c2ccccc2n1,-11.5% (inactive),–
Cc1c(NC(=O)CSc2nnc3c4ccccc4n(CCc4ccccc4)c3n2)c(=O)n(-c2ccccc2)n1C,–,0.708 µM (active)
Cc1noc(C)c1C(=O)N1CCC2(CC1)CCN(c1ccncc1)CC2,–,10 µM (active)
O=C(c1ccc(S(=O)(=O)N2CCCCCC2)cc1)N1CCC(CN2C(=O)c3cccc4cccc(c34)C2=O)CC1,-4.99% (inactive),–
O=C(NCc1ccco1)Nc1cccs1,–,11.2 µM (active)
C[C@@H](N)[C@@H](C)Cc1ccccc1,-11% [at 11.4 µM] (inactive),–
Cn1cccc1C(=O)N1CCC2(CC1)CN(C(=O)Nc1ccccc1)C2,8.52% (inactive),–
COc1ccc2cc(C#N)c(SCC(=O)NNC(=O)Cc3ccccc3)nc2c1,-16.9% (inactive),–
O=C(c1csnn1)N1CCC2(CCCN(c3ccccc3)C2)CC1,–,7.94 µM (active)
CS(=O)(=O)Nc1cccc(-c2ccc3ncnc(NC4CCNCC4)c3c2)c1,-5.87% [at 2.29 µM] (inactive),–
Fc1ccc(SCCc2ccncc2)cc1,–,2 µM (active)
CC(=O)OCC(=O)[C@@]1(O)CC[C@@H]2[C@H]3CCC4=CC(=O)CC[C@]4(C)[C@]3(F)[C@@H](O)C[C@@]21C,-3.55% [at 25.6 µM] (inactive),–
COC(=O)N1CCC2(CC1)CCN(c1ccccn1)CC2,-3.68% (inactive),–
